# Laboratory results as given in paper PMC4336329 (PLoS ONE, 2015).
# Out of some 310,000 compounds screened, about 2,200 (0.71%) showed an effect of 50% or more. The effect is printed as a negative number. This is one part of a sample in which strong results are shown more often than they occur.
# Target: human ether-à-go-go-related gene (hERG) potassium channel (human, UniProt Q12809)
# Test: primary screen, population patch clamp on CHO cells stably expressing hERG; higher = less effect of the substance
# Chain of human ether-à-go-go-related gene (hERG) potassium channel (Q12809 whole entry, looked up): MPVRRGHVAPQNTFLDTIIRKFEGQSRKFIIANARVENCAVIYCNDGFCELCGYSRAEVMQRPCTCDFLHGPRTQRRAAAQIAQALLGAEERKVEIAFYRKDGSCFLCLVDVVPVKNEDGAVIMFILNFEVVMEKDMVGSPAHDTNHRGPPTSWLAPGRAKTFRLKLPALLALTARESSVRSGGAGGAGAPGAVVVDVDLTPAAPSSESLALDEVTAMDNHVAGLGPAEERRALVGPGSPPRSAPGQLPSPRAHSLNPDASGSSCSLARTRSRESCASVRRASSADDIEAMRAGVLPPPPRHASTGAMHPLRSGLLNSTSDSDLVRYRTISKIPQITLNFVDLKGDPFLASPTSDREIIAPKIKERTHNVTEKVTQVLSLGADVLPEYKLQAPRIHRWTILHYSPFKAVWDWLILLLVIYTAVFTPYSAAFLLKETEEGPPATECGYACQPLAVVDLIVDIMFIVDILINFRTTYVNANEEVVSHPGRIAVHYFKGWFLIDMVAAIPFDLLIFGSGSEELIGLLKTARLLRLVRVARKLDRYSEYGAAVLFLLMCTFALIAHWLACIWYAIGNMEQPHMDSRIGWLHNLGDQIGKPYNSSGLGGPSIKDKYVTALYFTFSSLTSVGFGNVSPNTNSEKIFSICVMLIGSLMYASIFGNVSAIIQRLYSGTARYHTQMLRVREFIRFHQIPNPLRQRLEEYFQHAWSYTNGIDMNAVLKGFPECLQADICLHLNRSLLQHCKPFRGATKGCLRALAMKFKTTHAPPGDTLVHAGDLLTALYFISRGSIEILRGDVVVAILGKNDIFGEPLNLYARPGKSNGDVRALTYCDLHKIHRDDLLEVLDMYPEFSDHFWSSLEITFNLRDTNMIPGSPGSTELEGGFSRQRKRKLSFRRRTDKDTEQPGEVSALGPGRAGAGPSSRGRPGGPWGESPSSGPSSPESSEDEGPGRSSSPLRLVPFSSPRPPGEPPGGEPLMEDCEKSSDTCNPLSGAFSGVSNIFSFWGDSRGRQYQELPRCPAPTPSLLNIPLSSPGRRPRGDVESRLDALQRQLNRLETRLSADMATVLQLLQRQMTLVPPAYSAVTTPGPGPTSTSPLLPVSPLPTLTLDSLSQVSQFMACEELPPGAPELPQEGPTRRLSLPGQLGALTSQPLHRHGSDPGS
row,Structure (SMILES),"hERG current change (%, negative = inhibition) at 1uM [%]"
1,COc1ccc(C(=O)Nc2ccnn2C2CCN(CCC(C)c3ccc(C)o3)CC2)cc1 (stereo not drawn),-18
2,O=C(CN1CCN(CCC(=O)Nc2ccccc2F)CC1)Nc1ccc(Cl)cc1,-84.3
3,CCC1CCCCN1C(=O)c1sc2nc(C)nc(N(CC)CC)c2c1C (stereo not drawn),5.72
4,CCc1ccc(NC(=O)c2noc(C(C)C)c2[N+](=O)[O-])cc1,8.97
5,O=C(NC1CCCCC1)c1ccccc1NC(=O)C1CC(=O)N(c2ccccc2)C1 (stereo not drawn),-64.3
6,O=C(c1cccs1)N1CCCC(N2CCN(c3ccc(F)cc3)CC2)C1 (stereo not drawn),-52.1
7,O=C(c1csc2c1CCCC2)N1CCN(c2ccc(F)cc2)CC1,2.84
8,Cc1nc2nc(-c3ccc(Cl)cc3)nn2c(C)c1Cl,13.4
9,CCOc1ccc(NC(=S)N2CCC(NC(=O)c3ccccc3)CC2)cc1,-3.48
10,CCOC(=O)c1sc(NC(=O)CCN2CCN(CC)CC2)c(C(=O)OCC)c1C,-59.8
11,Cc1cc(=O)oc2cc(OCC(=O)N3CCCC3)c(Cl)cc12,1.63
12,CCOc1ccc(CN2CCN(Cc3c[nH]c4ccccc34)CC2)cc1.O=C(O)C(=O)O,-85.8
13,O=C(c1cccc(N2C(=O)C3CC=CCC3C2=O)c1)N1CCCc2ccccc21 (stereo not drawn),-16.3
14,Cc1cc(NC(=O)c2cc3cccc([N+](=O)[O-])c3[nH]2)ccc1F,11.5
15,COc1ccccc1Nc1nc(N)nc(CN2CCCCC2)n1,-4.26
16,Cc1cccc(C)c1NC(=O)CSc1nc2[nH]c(=O)cc(O)c2s1,4.15
17,Cc1cccn2c(CN[C@@H]3CCCC[C@H]3c3ccccc3)c(C(=O)N3CCOCC3)nc12,4.31
18,COc1cc2c(cc1OC)C(COc1ccccc1OC)N(C(=O)C(C)(C)C)CC2 (stereo not drawn),5.43
19,COc1ccc(CN(C)CC(=O)Nc2cccc(S(=O)(=O)N(C)c3ccccc3)c2)c(OC)c1,-25
20,O=C1CC(N2CCN(C/C=C/c3ccccc3)CC2)C(=O)N1CCc1ccccc1 (stereo not drawn),-4.01

row,Structure (SMILES),"hERG current change (%, negative = inhibition) at 1uM [%]"
1,N=c1c2c(-c3ccccc3)c(-c3ccccc3)n(Cc3ccco3)c2ncn1Cc1ccccc1,-4.13
2,CC1(C)CC(NC(=O)C2CCN(S(=O)(=O)c3ccc(F)cc3)CC2)CC(C)(C)N1,16.9
3,COc1ccc(S(=O)(=O)N2CCCCC2)cc1NC(=O)c1ccc([N+](=O)[O-])o1,12.4
4,O=C(COc1ccccc1)N(Cc1ccco1)c1ccc(O)cc1,8.59
5,CCc1noc(C)c1C(=O)NNC(=O)c1cc(OC)cc(OC)c1,9.15
6,CN(CC1CCCN(CCc2ccccc2F)C1)C(=O)c1ccoc1 (stereo not drawn),-25.9
7,COc1ccc(C(=O)N2CCN(CCCc3ccccc3)CC2)cc1OC.O=C(O)C(=O)O,-61.8
8,Cc1[nH][nH]c(=O)c1C=NCc1cccnc1,14.3
9,Cc1ccc2[nH]c(=O)c(CN(CCCN(C)C)C(=O)Nc3ccc(F)cc3)cc2c1,-37
10,CCCCCCNC(=O)c1cc(-c2ccco2)nc2ccccc12,7.12
11,Brc1ccc(CSc2ccc3nnc(-c4ccccn4)n3n2)cc1,-12.7
12,O=C(Cc1ccccc1)N1CCN(c2ccc([N+](=O)[O-])cc2)CC1,-36.4
13,N=c1c(S(=O)(=O)c2ccc(Br)cc2)cc2c(=O)n3ccccc3nc2n1C1CCCCC1,21.1
14,COc1ccc(C2c3ccc(O)cc3Oc3ncn4nc(-c5ccccn5)nc4c32)cc1 (stereo not drawn),18.3
15,COc1ccc(C(=O)C2CCN(C(=O)c3ccc(OC)cc3)CC2)cc1,-76
16,NC(=O)[C@H]1CC2(CC(c3cccc(NC(=O)CC(c4ccccc4)c4ccccc4)c3)=NO2)CN1C(=O)CC(c1ccccc1)c1ccccc1 (stereo partly drawn),14.8
17,O=C(Nc1ccccc1)N1CCN(c2ncccn2)CC1,6.7
18,O=S(=O)(Nc1cccc(-c2ccc(N3CCCCCC3)nn2)c1)c1cccc(F)c1,14.3
19,CCOc1cccc(C(=O)Nc2ccc3[nH]ncc3c2)c1,21.7
20,COc1ccc(CN2CCC(CO)(CCOc3ccccc3)CC2)c(OC)c1C,-81.6

row,Structure (SMILES),"hERG current change (%, negative = inhibition) at 1uM [%]"
1,C/C(=N\NC(=O)COc1c(C)cccc1C)c1cccs1,8.57
2,CC(C)OCC(O)CN1CCC(Cc2ccccc2)CC1.Cl (stereo not drawn),-2.15
3,Br.CC1(C(=O)CSc2n[nH]c(-c3ccccc3Cl)n2)CCC(=O)O1 (stereo not drawn),8.24
4,COc1cc(CN(C)CCc2ccccc2)ccc1OCc1ccccc1,-12.2
5,COc1cccc(OC)c1NC(=O)C1CCCN1C(=O)NCc1ccccc1 (stereo not drawn),3.69
6,CCc1ccc(NC(=O)Nc2cccs2)cc1,21.2
7,Cc1ccc(/C=C2/C(=O)NC(=O)N(CCc3ccc(F)cc3)C2=O)o1,2.54
8,CCC(=O)/C=C1\Sc2ccccc2N1CC,4.38
9,COc1ccc(CN2CCN(Cc3cccn3-c3ncccn3)CC2CCO)c(C)c1C (stereo not drawn),-80.4
10,COc1ccc(C(=O)N2CCN(C3CCCCC3)CC2)c(OC)c1,-75
11,O=Cc1cc([N+](=O)[O-])ccc1N1CCN(Cc2ccc3c(c2)OCO3)CC1,-66.7
12,Cc1ccc(CNS(=O)(=O)c2ccc3c(c2)N(C)CCO3)cc1,17.8
13,Cc1cc2oc(=O)cc(CN3CCN(S(=O)(=O)/C=C/c4ccccc4)CC3)c2cc1C,14.5
14,Cc1ccccc1C(=O)NNC(=S)Nc1cccc(C(F)(F)F)c1,13.2
15,CCN(CC)CCC(c1ccc(OC)cc1)c1c(O)cc(OC)cc1OC (stereo not drawn),-25.8
16,Cc1ccc(C)c(-n2c(C)nc3ccccc3c2=O)c1,13.2
17,Cc1ccccc1CN1C2=NCCN2c2ccccc21.Cl,-13.7
18,CSc1ccc(CN(C)CC(=O)NCc2ccc(F)cc2)cc1,-19.3
19,Fc1cccc(C2NC(=S)NC3=C2N2CCC3CC2)c1 (stereo not drawn),1.79
20,CC1CCc2c(sc(NC(=O)C(=O)NCc3ccco3)c2C#N)C1 (stereo not drawn),-63.6
